Some of the results follow. Results filed as inconclusive are left out. Unmarked numbers belong to inactive results. Calls follow the shape of the dose curve; as a rule, active = well fitted curve in the direction sought with a large enough effect; inconclusive = small, poorly fitted or top-dose-only effect, or another doubt; inactive = no such curve, though single readings can be large or run the other way.
Assay: Cell Viability - CRE-beta lactamase CHO cell - 24 hr assay
Conditions: CRE-bla CHO viability, ATP luminescence; series mostly up to 46.1 µM; activity, negative = viability loss: at the top concentration
Excerpt: NIH Molecular Libraries Screening Centers Network [MLSCN] NIH Chemical Genomics Center [NCGC] National Institutes of Environmental Health Sciences [NIEHS] National Toxicology Program [NTP] MLSCN Grant: 1X01MH079867-01 Assay Provider: Marshall W. Nirenberg, U.S. National Heart, Lung and Blood Institute NCGC Assay Overview: We have developed a 1536-well cell-based assay for quantitative high throughput screening (qHTS) against a number of cell lines to determine in vitro cytotoxicity of small molecules. This particular assay uses CRE-bla CHO cell line from Invitrogen.
NCGC Assay Protocol Summary: The CellTiter-Glo luminescent cell viability assay (Promega) is a homogeneous method to measure the number of viable cells in culture. The end point readout of this assay is based on quantitation of intracellular ATP, an indicator of metabolic activity, using the luciferase reaction. Luciferase catalyzes the oxidation of beetle Luciferin to oxyluciferin and light in the presence of ATP. The luminescent signal is proportional to amount of ATP present. Using the CellTiter-Glo luminescent cell viability assay, the amount of cellular ATP was measured in the CRE-bla CHO cell line with complete culture medium following compound treatment for 24 hours. The assay was performed in opaque white Kalypsys 1536-well plates. In the screen, tamoxifen was used as positive control. The selected compounds were measured for their ability to cause acute toxicity in the cell line, as reflected by a decrease in intracellular ATP levels, in a concentration-dependent manner. Data were normalized to the controls for basal activity (DMSO only) and 100% inhibition (100 uM tamoxifen). AC50 values were determined from concentration-response data modeled with the standard Hill equation. NCGC Assay Protocol Summary 1. Reagent; 5 uL; 2000 CHO cells/well 2. Time; overnight; 37 C incubation 3. Compounds; 23 nL; 5.9 nM to 46 uM 4. Controls; 23 nL; Tamoxifen 4.5 nM to 92 uM 5. Time; 24 hr; 37 C incubation 6. Reagent; 5 uL; CellTiter Glo reagent 7. Time; 20 min; Room Temperature 8. Detection; Luminescence; Viewlux plate reader Keywords: cell viability, cytotoxicity, CHO cell line, luminescence, MLSMR, MLSCN, NIH Roadmap, qHTS, NCGC

SMILES | activity, negative = viability loss [%]
CC1CCc2sc3nc(N4CCN(CCO)CC4)n4ncnc4c3c2C1 (stereo not given) | -12.9
COc1ccc(CCNC(=O)CSc2nc(C)nc3c2oc2ccccc23)cc1OC | -6.91
Cc1nc(SCC(=O)Nc2cc(C)on2)c2c3c(sc2n1)CCCC3 | 8.55
Cc1nn(-c2ccccc2)c2sc(C(=O)N(Cc3ccco3)C(C)C(=O)NC(C)(C)C)cc12 (stereo not given) | -40.7
CCc1nc(Nc2ccc3nccnc3c2)c2oc3ccccc3c2n1 | -12.5

Source: PubChem BioAssay AID905 (National Center for Advancing Translational Sciences (NCATS), 2007)
